In PubChem BioAssay (Tox21) one finds Potency and activity change, negative = cytotoxicity data, which are given here for 40 compounds.

Results filed as inconclusive are left out. A call without a number means that no potency is given here. Active and inactive are the calls of the source. Calls come from the whole dose curve; as a rule, active = well fitted cell-killing curve with a large enough effect in the repeat runs; inconclusive = weak or mixed curves, or effect the other way; inactive = flat fitted curve, though single readings scatter.

This assay can be described thus: qHTS RealTime-Glo MT Cell Viability Assay in HepG2 cells - 0 hour (AID 1224889). Note: nearly all actives have a fitted effect of over 50% in size. To be noted: RealTime-Glo luminescence; series mostly up to 76.8 µM. The source says: U.S. Tox21 Program National Center for Advancing Translational Sciences [NCATS] NIH Chemical Genomics Center [NCGC] U.S. Environmental Protection Agency [EPA] National Institutes of Environmental Health Sciences [NIEHS] National Toxicology Program [NTP] U.S. Food and Drug Administration [FDA] Tox21 Assay Overview: Measure of cell viability is critical in the cell-base assay. Analysis of cell viability is necessary for the characterization of cell responses to cytotoxic drugs and environmental stress. A RealTime-Glo MT Cell Viability Assay to monitor cell viability in real time of continues cell culture during 40 hours of compound treatment was used to screen Tox21 10K library compounds in HepG2 cells. The RealTime-Glo MT Cell Viability Assay is a nonlytic, homogeneous, bioluminescent method to measure cell viability in real time using a simple, plate-based method. The assay involves adding NanoLuc luciferase and a cell-permeant prosubstrate to cells in culture. Viable cells reduce the proprietary prosubstrate to generate a substrate for NanoLuc luciferase. This substrate diffuses from cells into the surrounding culture medium, where it is rapidly used by the NanoLuc Enzyme to produce a luminescent signal. The signal correlates with the number of viable cells, making the assay well suited for cytotoxicity studies.
Tox21 Assay Protocol Summary: The mixture of HepG2 cell suspension and reagents were dispensed at 600cells/6 ul/well in 1536-well tissue culture treated black solid bottom plates using a Multidrop dispenser. After the assay plates were incubated at a 37 C/5% CO2 incubator for 5 hours, 23 nL of compounds dissolved in DMSO, positive and negative controls was transferred to the assay plate by a pintool work station. The plates were incubated at 37 C for 40 hours. The luminescence intensity were measured at 0h, 8h, 16h, 24h, 32h and 40h time points using ViewLux plate reader during compound treatment.
In general terms: Quantitative high-throughput screening tests each substance at several concentrations.
For `COC(=O)[C@@H]1[C@H]2C[C@H]3c4[nH]c5ccccc5c4CCN3C[C@@H]2CC[C@@H]1O`, the Potency entry was “inactive”.
In the case of `CC(=O)NCCCCCC(=O)O`, the Potency result is “inactive”.
On to `COc1ccc(OC)c(Cl)c1`, for which the Potency entry is “inactive”.
As for `CCCCNC1CC(C)(C)NC(C)(C)C1`, the Potency entry is “inactive”.
Still for that read-out and setting: the same measure for `CN1C(C)(C)CCCC1(C)C`: “inactive”.
As for `O=C(OCC(COC(=O)c1cccnc1)(COC(=O)c1cccnc1)COC(=O)c1cccnc1)c1cccnc1`, the Potency result is “inactive”.
For `COc1ccc(S(=O)(=O)N2c3ccc(Cl)cc3[C@@](O)(c3ccccc3Cl)[C@H]2C(=O)N2CCC[C@@H]2C(N)=O)cc1OC`, the Potency entry was “inactive”.
Still for that read-out and setting: the same measure for `ClCCCl`: “inactive”; for `C=C(C)C(=O)OCCN(CC)CC`: “inactive”; for `C[C@@H](O)[C@H]1C(=O)N2C(C(=O)O)=C(SCCN=CN)C[C@H]12`: “inactive”.
The same measure, in the same setting: the same measure for `Nc1ccc(S(=O)(=O)Nc2ccc(Cl)nn2)cc1`: “inactive”; for `Cc1ccccc1N=O`: “inactive”; for `CC(CC=O)CCCC(C)(C)O` (stereo not given): “inactive”.
Same read-out and setting: the same measure for `O=C(O)CCSSCCC(=O)O`: “inactive”; for `CCN(CC)CC(=O)Nc1c(C)cccc1C`: “inactive”; for `CCCCCCCCCCCCCC`: “inactive”.
As to `CCCCCOC(=O)CCC`, the Potency result is “inactive”.
`CCOCCOC(=O)/C=C/c1ccc(OC)cc1`: the Potency result is “inactive”.
Take `N[C@@H](COP(=O)(O)O)C(=O)O`: the activity change, negative = cytotoxicity was -1.1% [at 15.8 µM] (inactive).
Regarding `CCn1ccc(NS(=O)(=O)c2ccc(N)cc2)nc1=O`, the Potency entry is “inactive”.
The same measure, in the same setting: the same measure for `CCOC(=O)/C=C/c1ccccc1`: “inactive”; for `CCOC(=O)c1ncn2c1CN(C)C(=O)c1cc(F)ccc1-2`: “inactive”.
As for `CC(C)CC(=O)O`, the Potency entry was “inactive”.
The same measure, in the same setting: the same measure for `CC(C)(C)c1n[nH]c(=S)n(N)c1=O`: “inactive”.
On the same count and under the same terms, the entry for `CCN1CCc2nc(N)oc2CC1` is “inactive”.
With `C[C@H](N)[C@H](O)c1cccc(O)c1`, the Potency result was “inactive”.
The same measure, in the same setting: the same measure for `OCCCCC(O)CO` (stereo not given): “inactive”; for `O=C(/N=N/C(=O)OCc1ccccc1)OCc1ccccc1`: “inactive”; for `O=C(NCC(O)CO)c1c(I)c(C(=O)NCC(O)CO)c(I)c(N(CCO)C(=O)CO)c1I` (stereo not given): “inactive”.
As for `CC(=C(CCOC(=O)C(C)C)SSC(CCOC(=O)C(C)C)=C(C)N(C=O)Cc1cnc(C)nc1N)N(C=O)Cc1cnc(C)nc1N`, the Potency entry is “inactive”.
Regarding `CC(C)N(c1ccccc1)C(C)C`, the Potency entry was “inactive”.
On the same count and under the same terms, the entry for `CC(S)C(=O)NCC(=O)O` (stereo not given) is “inactive”; for `CC1COc2ccccc2N1` (stereo not given) it is “inactive”.
The same measure, in the same setting: the same measure for `On1nnc2ccccc21`: “inactive”; for `COC(=O)CCc1ccc(OCC(O)CNC(C)C)cc1` (stereo not given): “inactive”; for `C=C(C)C(=O)OCCOP(=O)(O)OCCOC(=O)C(=C)C`: “inactive”.
Same read-out and setting: the entry for `CCC(C)(CCC(C)C)C(=O)O` (stereo not given) is “inactive”.
In the case of `Cc1ccsc1/C=C/C1=NCCCN1C`, the Potency result was “inactive”.
Turning to `CN(C)CCOCCO`, the Potency entry was “inactive”.
Still for that read-out and setting: the entry for `C=C(C)C(=O)OCC(C)(C)COC(=O)C(=C)C` is “inactive”.
